This is part of a sample that, as a whole, favours compounds with a hit. Of some 83,000 tested, about 20% had one in any assay.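 Single-dose data. Exposure time 48 hours. Values below 10 considered active.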 A number with no mark means an inactive call. Activity calls are given as the source filed them.
These compounds were tested on HL-60(TB) leukemia (assay: NCI-60 one-dose screen, 48 h (100 = growth as untreated, 0 = no growth, -100 = all killed)). Conditions: 10 µM unless noted.

SMILES	growth
CC(=O)c1sc(-c2ccccc2)cc1N	83.6%
O=C(NO)c1ccc(Cn2c(=O)n(-c3ccccc3F)c(=O)c3ccccc32)cc1	-1.46% (active)
COc1cc(NC(=O)Nc2cnc(Nc3ccc(N4CCOCC4)cc3)nc2Oc2ccc(C(F)(F)F)cc2)cc(OC)c1	96.4%
CC(C)(C)c1ccc(OCCCCCCCN2CCNCC2)cc1	-40.7% (active)
CCOC(=O)C(CC)n1c(=O)c2cc(OC)c(OC)cc2c2cnc3[nH]ccc3c21 (stereo not given)	62.1%
COc1cc(OC)cc(C2CC(=O)Nc3c2c(C)nn3-c2nc3ccccc3[nH]2)c1 (stereo not given)	9.31% (active)
O=C1c2c(c3c4cc(F)ccc4oc3c3[nH]c4ccccc4c23)C(=O)N1O	41.8%
NC(=O)CC1(O)C=C(Br)C(=O)C(Br)=C1	-27.9% (active)
CCOC(=O)C#Cc1c(CC(=O)OCC)nnn1[C@H]1O[C@@H](CO)[C@@H]2OC(C)(C)O[C@@H]21	38%
CC(C)n1cc2c(N)ncnc2n1	101%
Nc1nc2ccc(-c3nc4ccc5[nH]ncc5c4c4c3CCC4)cc2s1	30.2%
O=C(NNC(=O)c1nc2cc(F)ccc2n2cccc12)c1cnccn1	17.8%
C=C(C)[C@@H]1CC[C@]2(C(=O)O)CC[C@]3(C)[C@H](CC[C@@H]4[C@@]5(C)C/C(=C/c6cccc(I)c6)C(=O)C(C)(C)[C@@H]5CC[C@]43C)[C@@H]12	7.47% (active)
CCN(CC)CCN1CC(O)=C(c2nc(-c3ccc(Cl)cc3)cs2)C1=N	-33.7% (active)
O=C(Cc1cccc2ccccc12)N/N=C/c1ccc2c(c1)CCC2	68.3%
C[C@@H]1CC[C@@H]2[C@@H]1[C@H](OC(=O)/C=C/c1ccccc1)[C@]1(C3CCCCC3)C[C@@H](NC(=O)CO)[C@@]2(C)O1	104%
CC1(C)CC(=O)CC2(C1)N=C(N)Nc1nc3ccccc3n12 (stereo not given)	92.5%
CO[C@H]1/C=C/O[C@@]2(C)Oc3c(C)c(O)c4c(O)c(c5c(nc6cc(C)ccn65)c4c3C2=O)NC(=O)/C(C)=C\C=C\[C@H](C)[C@H](O)[C@@H](C)C(O)[C@@H](C)[C@H](OC(C)=O)[C@@H]1C (stereo not given in full)	102%
CC(=C(c1ccc(OCCN2CCCCC2)cc1)c1ccc(OCCN2CCCCC2)cc1)c1ccc(Cl)cc1	-62% (active)
CCCCCCCCCCCCS(=O)CC(C)O (stereo not given)	99%

SMILES	growth
Cc1nc(N)sc1C(=O)NCCO	167%
N#Cc1c(N2CCOCC2)nc(=S)[nH]c1-c1ccccc1	70.2%
c1ccc(CNc2ncnc3scc(-c4cccs4)c23)nc1	58.2%
CC1=C(N2CCOCC2)C(N2CCOCC2)=C(C)C(=O)C1=O	97.3%
O=C(CN1C(=O)S/C(=C\c2ccccc2)C1=O)Nc1ncc(Cc2ccccc2Cl)s1	95.1%
CC12CCC(/C(=C/NNc3ccc([N+](=O)[O-])cc3[N+](=O)[O-])C1=O)C2(C)C (stereo not given)	110%
CC1=C(C(=O)Nc2nc(-c3ccc(Cl)cc3)cs2)[C@H](c2ccc(O)cc2)NC(=O)N1	98.7%
CN(C)c1nc(N)nc(Cn2c(-c3nonc3N)nc3ccccc32)n1	94.2%
CCc1c(C)c2ccc(OCC(=O)N=Nc3c(O)[nH]c4ccccc34)c(C)c2oc1=O	-22.3% (active)
O=C(CN1C=NC2C(N3CCOCC3)=NC=NC21)c1ccc(Br)cc1 (stereo not given)	102%
COc1ccc2cc(C3=CC(=O)CCC3)ccc2c1	89.7%
CCCN1CCN(c2ccc3nc(-c4ccc5nc(-c6ccc(OCC)c(OCC)c6)[nH]c5c4)[nH]c3c2)CC1	-23.1% (active)
COc1cc(/C=C/c2ccc3c(Br)cc(Br)c(O)c3n2)ccc1O	-47.3% (active)
COc1c(Br)cc(C(c2cc(Br)c(OC)c(Br)c2)c2ccccc2C(=O)O)cc1Br	91%
Cn1c(=O)c2c(nc3n(-c4ccc(Cl)cc4Cl)c(Sc4nc(-c5ccccc5)c(C#N)c(=O)[nH]4)cn23)n(C)c1=O	76.5%
COc1cc(C(=O)/C=C/c2c(-c3cccs3)nc3sc(C)cn23)cc(OC)c1OC	-18.4% (active)
COc1ccc(/C=C(\C#N)n2nnc3ccc(Cl)cc32)cc1	86.6%
O=C1NCCN1/N=C/c1c(Cl)n(Cc2ccc(Cl)cc2)c2ccccc12	74.4%
O=[N+]([O-])c1cccc(/C=C/c2ccccn2)c1	120%
Cc1cc(C)n(CC(=O)Nc2ccc(-c3nc4ccccc4s3)cc2)n1	103%

Reference: PubChem BioAssay (NCI)
